Data on 9 compounds can be found in PubChem BioAssay (NCI).

The panel holds about 83,000 compounds, 20% with a hit somewhere; the sample as a whole holds those more often.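 Single-concentration screen, 48 h exposure, 96-well plates. Endpoint: percent growth. Below 10 = active.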 Unmarked numbers belong to inactive results. Active and inactive are the calls of the source.

Holding throughout (test): NCI-60 one-dose screen, 48 h (100 = growth as untreated, 0 = no growth, -100 = all killed)
For assay [1], the system named is NCI-H23 lung. The note with it: 10 µM unless noted.
Assay [2] concerns NCI-H226 lung. As to conditions: 10 µM unless noted.
Assay [3] concerns NCI-H322M lung. The note with it: 10 µM unless noted.
Assay [4] has as its system HOP-62 NSCLC. As to conditions: 10 µM unless noted.
The test system of assay [5] is NCI-H460 lung. The note with it: 10 µM unless noted.
Assay [6] deals with HOP-92 NSCLC. The note with it: 10 µM.
Assay [7] has as its system NCI-H522 lung. As to conditions: 10 µM unless noted.
Assay [8] concerns A549/ATCC NSCLC. As to conditions: 10 µM unless noted.
In assay [9] the test system is 786-0 renal. As to conditions: 10 µM unless noted.
Assay [10] deals with COLO 205 colon. The note with it: 10 µM unless noted.
Assay [11] concerns DU-145 prostate. As to conditions: 10 µM unless noted.
Assay [12] relates to K-562 leukemia. The note with it: 10 µM unless noted.
Assay [13] has as its system MALME-3M melanoma. The note with it: 10 µM unless noted.
Assay [14] relates to MDA-MB-231 breast. The note with it: 10 µM unless noted.
Assay [15] deals with SF-268 CNS. As to conditions: 10 µM unless noted.
For assay [16], the system named is SF-295 CNS. As to conditions: 10 µM unless noted.
Assay [17] concerns SF-539 CNS. As to conditions: 10 µM unless noted.
For assay [18], the system named is UACC-257 melanoma. The note with it: 10 µM unless noted.

Consider `C=C(C=O)[C@@H]1CC[C@]2(COC(C)=O)CC[C@]3(C)C(CC[C@@H]4[C@@]5(C)CC[C@H](OC(C)=O)C(C)(C)[C@@H]5CC[C@]43C)[C@@H]12` (some centres not stated), for which the growth is -22.4% (active) in [1]; -55.5% (active) in [2]; 40.5% in [3]; 80.6% in assay [4]; -23.2% (active) in assay [5]; -78.8% (active) in [6]. Moreover, the growth in assay [7] is -35.5% (active); in assay [8], 36.5%; in assay [9], 2.99% (active); in [10], -8.44% (active); in assay [11], -53% (active); in assay [12], 2.89% (active). Moreover, the growth is -64.7% (active) in [13]; -32.2% (active) in assay [14]; 6.02% (active) in [15]; 0.392% (active) in assay [16]; -50.2% (active) in assay [17]; -17.2% (active) in [18].
Turning to `O=C(NNc1nc2cc(F)c(F)cc2n2c(CN3CC4CNCC4C3)ccc12)c1cnccn1` (configuration not stated), the growth in [1] is 26.7%; in assay [2], 16.8%; in assay [3], 26.7%; in [4], 10.8%; in assay [5], 1.73% (active); in assay [6], 37.4%. For the same compound, the growth was 11.2% in assay [7]; 16.9% in assay [8]; 16.5% in assay [9]; 11.4% in assay [10]; 22.1% in assay [11]; 14.1% in [12]. The growth in [13] is 7.02% (active); in assay [14], 39.6%; in assay [15], 15.8%; in assay [16], 5.87% (active); in assay [17], 8.64% (active); in assay [18] it was 7.77% (active).
Turning to `Cc1ccc(-n2cc(/C=C/C(=O)c3ccc(O)cc3)c(-c3ccc(S(C)(=O)=O)cc3)n2)cc1`, the growth is 68.9% in assay [1]; 99.6% in [2]; 99.1% in [3]; 76% in [4]; 80.8% in assay [5]; 110% in [6]. The growth in assay [7] is 58.9%; in assay [8] it was 102%; in assay [9], 94.4%; in [10] it was 111%; in assay [11], 82.8%; in [12] it was 17.8%. Further, the growth in assay [13] was 44.9%; in assay [14] it was 67.7%; in assay [15], 85.9%; in assay [16] it was 87.3%; in [17], 60.2%; in assay [18], 93.5%.
As to `CCOc1ccc(NC2=C(Cl)C(=O)c3nc(C)ccc3C2=O)cc1`, the growth in assay [1] is -61% (active); in [2] it was -52.6% (active); in assay [3], 32.4%; in assay [4], 72.1%; in assay [5], 13.4%; in assay [6], -87% (active). Moreover, the growth in [7] was -61.6% (active); in [8] it was 46.2%; in assay [9] it was 8.39% (active); in [10] it was 98.2%; in assay [11], -92.7% (active); in [12], -4.17% (active). The growth in assay [13] is -90.6% (active); in assay [14], -71.7% (active); in assay [15], 32.3%; in assay [16], 51%; in assay [17] it was -58.8% (active); in assay [18], -89.2% (active).
With `N#Cc1cnc2ccc(-c3cnc(N)nc3)cc2c1N1CCc2cc(F)c(Cl)cc21`, the growth in assay [1] was 9.66% (active); in assay [2] it was 9.54% (active); in [3], 10%; in assay [4], 2.88% (active); in assay [5], 7.28% (active); in assay [6], -19% (active). Moreover, the growth in [7] was 10.4%; in assay [8] it was 4.58% (active); in assay [9], 3.11% (active); in assay [10], 6.97% (active); in [11] it was 13.3%; in [12], 12%. In addition, the growth was -11.6% (active) in [13]; 14.9% in assay [14]; 5.13% (active) in assay [15]; -8.96% (active) in [16]; -12.5% (active) in assay [17]; 8.92% (active) in assay [18].
On to `CS(=O)(=O)Nc1cc(-c2ccc3ncc(C#N)c(N[C@H](CO)c4ccccc4)c3c2)cnc1Cl`, for which the growth in assay [1] is 45.2%; in assay [2] it was 56.2%; in assay [3], 78.3%; in [4], 46.8%; in [5], 74.3%; in assay [6], -2.14% (active). Further, the growth in assay [7] was 25.7%; in assay [8], 83.5%; in [9] it was 54.8%; in [10] it was 57%; in [11], 62.4%; in assay [12] it was 41.4%. The growth was 29.8% in [13]; 43% in assay [14]; 28.4% in assay [15]; 57% in assay [16]; 43.7% in assay [17]; 59.7% in assay [18].
With `CS(=O)(=O)Nc1cc(-c2ccc3ncc(C#N)c(NCc4ccccc4F)c3c2)cnc1Cl`, the growth was 1.49% (active) in assay [1]; 14.6% in [2]; 12.9% in assay [3]; 0.205% (active) in assay [4]; 5.08% (active) in assay [5]; -10.9% (active) in assay [6]. Moreover, the growth in assay [7] is 14.1%; in [8] it was 7.89% (active); in assay [9] it was 11.4%; in assay [10], -24.7% (active); in assay [11] it was 19%; in assay [12], 13.2%. In addition, the growth in assay [13] is -35.6% (active); in [14] it was 5.59% (active); in [15], 7.96% (active); in assay [16], -21.7% (active); in assay [17], -11.5% (active); in [18] it was 2.07% (active).
In the case of `COc1cc2c(cc1OC)C(Sc1ccc(C)cc1)c1c(nc(N)c(C#N)c1N)O2` (configuration not stated), the growth in assay [1] is -74.1% (active); in [2] it was -1.22% (active); in assay [3], -93.9% (active); in [4], -1.58% (active); in assay [5], -54.9% (active); in assay [6] it was -31.8% (active). Moreover, the growth was -29% (active) in assay [7]; -38% (active) in [8]; -78.9% (active) in assay [9]; -28.5% (active) in assay [10]; -83% (active) in assay [11]; 4.48% (active) in [12]. Also, the growth in assay [13] was -70.7% (active); in [14] it was -41.4% (active); in assay [15], -54.5% (active); in [16], -84.1% (active); in assay [17], -86.3% (active); in assay [18], -35.2% (active).
`Cn1ccnc1C(=O)/C=C/c1ccc(CNC(=O)c2c(F)c(F)c(F)c(F)c2F)cc1`: the growth in assay [1] is 52.5%; in [2], 69.5%; in [3] it was 81%; in assay [4] it was 66.5%; in assay [5] it was 7.14% (active); in assay [6] it was 117%. Further, the growth was 32.1% in assay [7]; 70.4% in [8]; 28% in [9]; 102% in [10]; 17.7% in assay [11]; 21.1% in assay [12]. Moreover, the growth in [13] was 97%; in [14], 30.3%; in assay [15], 29.4%; in assay [16], 90.4%; in assay [17] it was 2.82% (active); in assay [18] it was 77%.
